Inconclusive results are not listed. The source made the active and inactive calls. The call rests on the fitted dose curve.

The assay can be described thus: Confirmation Concentration-Response Assay for Modulators of Lamin A Splicing. As to conditions: HeLa lamin A splicing GFP/RFP minigene, Acumen, 48 h; RFP activity: RFP channel at top concentration, at 46.1 µM; ratio activity: GFP/RFP ratio at top concentration, at 46.1 µM; series mostly up to 46.1 µM. From the text:
NCGC Assay Overview: Hutchinson-Gilford Progeria Syndrome (HGPS) is a pediatric premature aging disease caused by a spontaneous mutation in the lamin A/C (LMNA) gene. The mutation activates a cryptic splice site in the LMNA pre-mRNA which results in production of a pre-lamin A protein that cannot be processed properly. The mutant protein accumulates in the nucleus and negatively affects numerous cellular functions. Correction of the splicing defect in HGPS patient cells using a targeted oligonucleotide (exo11) leads to reversal of the cellular disease phenotypes. To identify small molecule modulators of aberrant LMNA splicing, a homogenous assay was constructed in HeLa cells that used a GFP containing minigene to report on correction of aberrant splicing in lamin A and a RFP (DsRed2) to report on cell viability, uniformity and nonspecific effects on the assay signal. This assay was adapted to laser-scanning microplate cytometry (Acumen, TTP Labtech) where miniaturization of the assay to a 1,536-well plate format was possible. Select compounds active in the primary screen (AID 1487) were chosen for confirmation based on potency, efficacy, SAR and activity in other assays in PubChem and at NCGC. References: Bowen, W. P.; Wylie, P. G. Application of Laser-Scanning Fluorescence Microplate Cytometry in High Content Screening. Assay Drug Dev Technol 2006;4:209-221. Scaffidi P, Misteli T. Reversal of the cellular phenotype in the premature aging disease Hutchinson-Gilford progeria syndrome. Nat. Med. 2005;11:440-445.
NCGC Assay Protocol Summary: Reagents/Controls: Stable clones expressing DsRed2 and lamin A-EGFP were generated by Cell and Molecular Technologies in S3 HeLa cells. HeLa cells were prepared for the assay when they were 70-90% confluent. The cells were counted and resuspended in Opti-MEM I (no phenol red; Gibco), 2% FBS, 1% penicillin/ streptomycin (Gibco) at concentration of 120 cells/uL concentration. The suspension was passed through a Falcon basket filter with pore size 40um (Beckton Dickson). Control titrations: column […] 1536-well plate contained a sixteen point titration (1:2 dilutions) in duplicate of ancitabine (Sigma: A8598) beginning at 40 uM final concentration. Column 2 contained a sixteen point titration (1:2 dilutions) of cycloheximide beginning at 1.4 mM final concentration. Column 3 contained ancitabine at 40 uM and column 4 contained was the vehicle control (0.5% DMSO final concentration). Assay Steps: 5 uL of HeLa cells were plated in Aurora LoBase black clear bottom (cyclic-olefin polymer) 1536-well plates at a final density of 600 cells/well. Controls and library compounds were added with a 1536-well pin array using the Kalypsys pin-tool. The plates were then incubated for 48 hrs in a cell-culture incubator (37 °C; 5% CO2, 98% humidity). Following incubation the plates were read on the Acumen Explorer using the 488 nm laser. Data was collected on objects between 10 and 100 um in size. Cell objects were defined by a 15 um width x 10 um depth filter. The ratio of the total object intensity in PMT1 (500-530 nm emission; GFP) over PMT3 (575-640 nm emission; RFP) was calculated for analysis. Keywords: NIH Roadmap, MLSCN, MLI, MLSMR, qHTS, NCGC, lamin A, Progeria, RNA splicing.

Take `CN1C(=O)CCS(=O)(=O)[C@@H]1c1ccc(Cl)cc1`: the RFP activity was -19.9%, the result was inactive and the ratio activity was -2.66%.

On to `c1ccc(C2OCCN3CCCCC23)cc1` (stereo unspecified), for which the RFP activity was -2.54%, the result was inactive and the ratio activity was -7.51%.

(Values after PubChem BioAssay AID1498 (National Center for Advancing Translational Sciences (NCATS), 2009).)
